Source: PubChem BioAssay
A number with no mark means an inactive call. Active and inactive are the calls of the source.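 How the source made its calls, unless noted: active means mean inhibition above 46.68%, the untreated control wells mean plus 3 SD; inactive means the rest.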

molecular target: Nuclear receptor coactivator 1 (Homo sapiens) (UniProt Q15788); test: NCOA1 GAL4-fusion reporter inhibition – cell-based, luminescence, quadruplicate, confirmation (AID 588820); conditions: HEK293 GAL4-SRC1 luciferase reporter, at 3.6 µM, hits give high values;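 further: 0% = DMSO wells and 100% = gossypol 36 µM treated wells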
Sequence (Q15788 whole entry, looked up, the tested form may be a part): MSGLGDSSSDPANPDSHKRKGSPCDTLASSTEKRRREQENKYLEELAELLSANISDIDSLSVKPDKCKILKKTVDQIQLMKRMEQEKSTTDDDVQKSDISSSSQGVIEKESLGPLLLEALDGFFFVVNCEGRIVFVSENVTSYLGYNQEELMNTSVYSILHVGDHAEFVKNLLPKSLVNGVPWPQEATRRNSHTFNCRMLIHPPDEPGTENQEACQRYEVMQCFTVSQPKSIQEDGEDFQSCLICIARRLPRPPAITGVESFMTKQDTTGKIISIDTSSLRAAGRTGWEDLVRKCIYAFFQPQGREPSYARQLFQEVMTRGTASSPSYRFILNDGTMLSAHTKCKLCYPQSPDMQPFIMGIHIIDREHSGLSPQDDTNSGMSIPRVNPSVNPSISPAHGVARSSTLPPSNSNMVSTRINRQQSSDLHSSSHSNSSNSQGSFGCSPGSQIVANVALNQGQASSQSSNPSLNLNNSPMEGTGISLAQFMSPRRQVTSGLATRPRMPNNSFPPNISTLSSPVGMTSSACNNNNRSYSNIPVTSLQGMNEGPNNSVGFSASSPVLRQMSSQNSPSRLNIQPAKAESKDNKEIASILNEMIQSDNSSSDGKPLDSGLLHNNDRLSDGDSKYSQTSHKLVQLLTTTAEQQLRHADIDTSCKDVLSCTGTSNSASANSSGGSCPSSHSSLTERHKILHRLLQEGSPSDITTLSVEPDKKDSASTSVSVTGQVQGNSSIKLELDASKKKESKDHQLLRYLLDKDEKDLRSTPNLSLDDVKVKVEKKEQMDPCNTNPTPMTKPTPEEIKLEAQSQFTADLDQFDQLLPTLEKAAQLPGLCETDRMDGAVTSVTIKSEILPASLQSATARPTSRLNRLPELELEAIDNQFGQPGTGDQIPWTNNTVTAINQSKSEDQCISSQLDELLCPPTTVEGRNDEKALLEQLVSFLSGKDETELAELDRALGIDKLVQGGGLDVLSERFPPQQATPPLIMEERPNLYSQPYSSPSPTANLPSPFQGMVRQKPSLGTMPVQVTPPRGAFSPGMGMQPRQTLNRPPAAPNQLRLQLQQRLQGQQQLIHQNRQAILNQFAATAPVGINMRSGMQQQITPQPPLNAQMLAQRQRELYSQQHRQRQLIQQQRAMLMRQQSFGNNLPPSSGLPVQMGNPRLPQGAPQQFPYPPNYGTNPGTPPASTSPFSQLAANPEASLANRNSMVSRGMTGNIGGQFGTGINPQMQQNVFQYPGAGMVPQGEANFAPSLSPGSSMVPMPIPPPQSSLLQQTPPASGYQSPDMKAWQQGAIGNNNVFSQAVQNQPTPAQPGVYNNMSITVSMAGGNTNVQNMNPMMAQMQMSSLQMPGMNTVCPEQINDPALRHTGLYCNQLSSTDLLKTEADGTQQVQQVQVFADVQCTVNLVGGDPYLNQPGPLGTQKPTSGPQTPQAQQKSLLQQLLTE

SMILES	inhibition [%]
CCc1ccc2oc(=O)cc(CN3CCN(Cc4ccccc4)CC3)c2c1	-7.76
CCn1cc(C(=O)NCC(OC)OC)c(=O)c2cc(S(=O)(=O)N(C)C3CCCCC3)ccc21	11.4
CN(Cc1ccc(OC(F)F)cc1)C(=O)c1cccc(S(=O)(=O)N2CCN(Cc3ccccc3)CC2)c1	-14
Cc1ccccc1C(OCC(O)CN1CCN(CCO)CC1)c1ccccc1 (stereo not given)	-13.1
Cc1cccc(N2CCN(S(=O)(=O)c3cc(-c4cc(C)no4)ccc3C)CC2C)c1 (stereo not given)	-10.5
CC1CCN(C(=O)c2scc3c2OCCO3)CC1	18.3
COc1ccc(Nc2cc(C)nc(NCc3ccccc3)n2)cc1	12.3
COc1cc(C(C)=O)ccc1OCC(=O)Nc1ccccc1N1CCCCC1	9.15
Cc1ccccc1-n1nc(C)c2c1N=C1C(Cl)=CC(Cl)=CN1C2c1ccc(C(=O)O)cc1 (stereo not given)	-9.32
Cc1cc[n+](CC(=O)Nc2cccc(C)c2)cc1	-8.15
COc1ccc(S(=O)(=O)N(C)c2ccc(C(=O)Nc3cccnc3)cc2)cc1OC	14.3
CCOc1ccc(OCCC(=O)OCC(=O)NNC(=O)c2ccccc2)cc1	-5.67
O=C(Nc1nc(-c2ccc(F)c(F)c2)cs1)c1cnccn1	7.57
CCN(CC)S(=O)(=O)c1ccc(N2CCOCC2)c(NC(=O)c2cc(-c3ccccn3)nc3ccccc23)c1	-32
O=C1CC(N2CCN(Cc3ccccc3)CC2)C(=O)N1 (stereo not given)	-10.4
C/C(=N\NC(=O)C(C)Oc1ccc([N+](=O)[O-])cc1)c1ccccn1 (stereo not given)	-226
c1cc2c(cn1)cnc1cscc12	40.9
O=C(COC(=O)c1c(Cl)cccc1Cl)Nc1cc(Cl)ccc1Oc1ccccc1	-14.1
COC(C(=O)Nc1ccc(S(=O)(=O)Nc2ccc(C)c(C)c2)cc1)c1ccccc1 (stereo not given)	-8.72
O=C(CCC(=O)Nc1ccc(Br)cc1)N/N=C/c1ccccc1O	29.2

SMILES	inhibition [%]
O=C(Nc1ccncc1)c1ccccc1[N+](=O)[O-]	33.6
COc1ccccc1C(=O)N(Cc1ccc(C)o1)C1CCS(=O)(=O)C1 (stereo not given)	-7.5
NC(CO)C(=O)NNCc1ccc(O)c(O)c1O (stereo not given)	-18.8
CN1CCN(C(=O)CCN2C(=O)/C(=C/c3cccc(Br)c3)SC2=S)CC1	10.7
CCOC(=O)N1CCN(Cc2nc(Cc3cccc(C(F)(F)F)c3)no2)CC1	-24.9
NS(=O)(=O)c1ccc(NC(=O)CCCCC(=O)Nc2ccc(S(N)(=O)=O)cc2)cc1	-1.93
Nc1c(C(=O)c2ccccc2)sc2nsc(SCCN3CCCC3)c12	-0.71
O=C1NC2(CCN(Cc3ccccc3)CC2)Oc2ccccc21	-21.7
S=C1SCN(Cc2ccccn2)CN1Cc1ccco1	-2.15
CC(=O)Nc1cccc(C(=O)Nc2ccc(S(=O)(=O)NC3=NCCCCC3)cc2)c1	-23
CC(=O)c1sc2nc(C)c3c(c2c1N)CCCC3	13.4
COc1ccc(Cc2nnc(NC(=O)c3cc(OC)c(OC)c(OC)c3)s2)cc1OC	-22.8
COc1ccccc1OCCC(=O)OCC(=O)NC(C)c1ccccc1 (stereo not given)	-8.57
CCN(CC)S(=O)(=O)c1ccc(NC(=O)c2ccc(N3CCCC3=O)cc2)cc1	3.05
Cc1cc(NC(=O)CN2CCN(S(=O)(=O)c3ccc4ccccc4c3)CC2)no1	-3.08
COc1cccc(C(c2c(NC(=O)c3ccco3)sc(C)c2C)N2CCOCC2)c1 (stereo not given)	-6.24
CCN(CC)CCNC(=O)c1ccc(NC(=O)C2CCN(c3ncnc4sc(C)c(C)c34)CC2)cc1	24.3
CSCCC(NC(=O)c1ccco1)C(=O)OCC(=O)N(Cc1ccccc1)C(C)(C)C (stereo not given)	-15.8
COC(=O)c1ccsc1NC(=O)CN1CCN(c2ncccn2)CC1	-31.8
COc1ccc(C2CC(c3ccc(Br)cc3)=NN2C(=O)CSC2=NCCS2)cc1 (stereo not given)	7.19

test system: not listed separately; test: repression of VP16-driven luciferase reporter – cell-based, luminescence, high throughput, counter-screen for SRC1 inhibitor project (AID 588824; in the data active means inhibition above about 25%); conditions: cell-based VP16 transactivation luciferase luminescence; at 3.6 µM; hits give high values

SMILES	inhibition
CCc1ccc2oc(=O)cc(CN3CCN(Cc4ccccc4)CC3)c2c1	2.82%
CCn1cc(C(=O)NCC(OC)OC)c(=O)c2cc(S(=O)(=O)N(C)C3CCCCC3)ccc21	19.8%
CN(Cc1ccc(OC(F)F)cc1)C(=O)c1cccc(S(=O)(=O)N2CCN(Cc3ccccc3)CC2)c1	35% (active)
Cc1ccccc1C(OCC(O)CN1CCN(CCO)CC1)c1ccccc1 (stereo not given)	3.65%
Cc1cccc(N2CCN(S(=O)(=O)c3cc(-c4cc(C)no4)ccc3C)CC2C)c1 (stereo not given)	33.8% (active)
CC1CCN(C(=O)c2scc3c2OCCO3)CC1	8.58%
COc1ccc(Nc2cc(C)nc(NCc3ccccc3)n2)cc1	23.2%
COc1cc(C(C)=O)ccc1OCC(=O)Nc1ccccc1N1CCCCC1	8%
Cc1ccccc1-n1nc(C)c2c1N=C1C(Cl)=CC(Cl)=CN1C2c1ccc(C(=O)O)cc1 (stereo not given)	-14.1%
Cc1cc[n+](CC(=O)Nc2cccc(C)c2)cc1	1.99%
COc1ccc(S(=O)(=O)N(C)c2ccc(C(=O)Nc3cccnc3)cc2)cc1OC	17.4%
CCOc1ccc(OCCC(=O)OCC(=O)NNC(=O)c2ccccc2)cc1	-3.09%
O=C(Nc1nc(-c2ccc(F)c(F)c2)cs1)c1cnccn1	-11.4%
CCN(CC)S(=O)(=O)c1ccc(N2CCOCC2)c(NC(=O)c2cc(-c3ccccn3)nc3ccccc23)c1	-1.24%
O=C1CC(N2CCN(Cc3ccccc3)CC2)C(=O)N1 (stereo not given)	-10.1%
C/C(=N\NC(=O)C(C)Oc1ccc([N+](=O)[O-])cc1)c1ccccn1 (stereo not given)	45.6% (active)
c1cc2c(cn1)cnc1cscc12	7.33%
O=C(COC(=O)c1c(Cl)cccc1Cl)Nc1cc(Cl)ccc1Oc1ccccc1	4.43%
COC(C(=O)Nc1ccc(S(=O)(=O)Nc2ccc(C)c(C)c2)cc1)c1ccccc1 (stereo not given)	-12.5%
O=C(CCC(=O)Nc1ccc(Br)cc1)N/N=C/c1ccccc1O	22.2%

SMILES	inhibition
O=C(Nc1ccncc1)c1ccccc1[N+](=O)[O-]	19%
COc1ccccc1C(=O)N(Cc1ccc(C)o1)C1CCS(=O)(=O)C1 (stereo not given)	3.3%
NC(CO)C(=O)NNCc1ccc(O)c(O)c1O (stereo not given)	-2.94%
CN1CCN(C(=O)CCN2C(=O)/C(=C/c3cccc(Br)c3)SC2=S)CC1	16.9%
CCOC(=O)N1CCN(Cc2nc(Cc3cccc(C(F)(F)F)c3)no2)CC1	-12.2%
NS(=O)(=O)c1ccc(NC(=O)CCCCC(=O)Nc2ccc(S(N)(=O)=O)cc2)cc1	-4.87%
Nc1c(C(=O)c2ccccc2)sc2nsc(SCCN3CCCC3)c12	-2.2%
O=C1NC2(CCN(Cc3ccccc3)CC2)Oc2ccccc21	-3.3%
S=C1SCN(Cc2ccccn2)CN1Cc1ccco1	-1.66%
CC(=O)Nc1cccc(C(=O)Nc2ccc(S(=O)(=O)NC3=NCCCCC3)cc2)c1	-8.18%
CC(=O)c1sc2nc(C)c3c(c2c1N)CCCC3	3.88%
COc1ccc(Cc2nnc(NC(=O)c3cc(OC)c(OC)c(OC)c3)s2)cc1OC	-17.4%
COc1ccccc1OCCC(=O)OCC(=O)NC(C)c1ccccc1 (stereo not given)	-18.5%
CCN(CC)S(=O)(=O)c1ccc(NC(=O)c2ccc(N3CCCC3=O)cc2)cc1	22.8%
Cc1cc(NC(=O)CN2CCN(S(=O)(=O)c3ccc4ccccc4c3)CC2)no1	-1.04%
COc1cccc(C(c2c(NC(=O)c3ccco3)sc(C)c2C)N2CCOCC2)c1 (stereo not given)	-1.54%
CCN(CC)CCNC(=O)c1ccc(NC(=O)C2CCN(c3ncnc4sc(C)c(C)c34)CC2)cc1	17.3%
CSCCC(NC(=O)c1ccco1)C(=O)OCC(=O)N(Cc1ccccc1)C(C)(C)C (stereo not given)	-3.79%
COC(=O)c1ccsc1NC(=O)CN1CCN(c2ncccn2)CC1	-17.6%
COc1ccc(C2CC(c3ccc(Br)cc3)=NN2C(=O)CSC2=NCCS2)cc1 (stereo not given)	10.6%
